The list is not random: actives were taken first. Their share in the collection is about 2.2%.
Cardiac RTF inh: cardiac RTF calcium sensitivity inhibitors, primary screen, biochemical, IANBD-TnC fluorescence, EC70 calcium; IANBD-labeled cardiac RTF, Ca2+ fluorescence; inhibition, % at 7.15 µM; AID 493244, 2011; Troponin I, cardiac muscle (Homo sapiens) + Troponin T, cardiac muscle (Homo sapiens) + …; 340,000 tested, 0.12% active;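 active = inhibition above the mean inhibition of all tested compounds plus 3 SD, cut at about 17% in these data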;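 note: assay run at fixed EC70 calcium of 1.6 mM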
Myeloid diff 2: induction of myeloid progenitor differentiation, primary screen, cell-based, flow cytometry, MLPCN library. ER-HoxA9 myeloid progenitors, lysozyme-GFP differentiation. calls only at 10 µM. 360,000 tested, 1% active;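 active = normalized GFP-positive differentiation at or above the plate's own cutoff, the solvent-only control mean plus 3 SD; inconclusive = no clear call, values can overlap the other calls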;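 note: cells exposed to compound for four days before flow analysis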
CRFR2-BP antag: antagonists of CRF-BP/CRF-R2 complex, primary screen, cell-based, HEK293, calcium dye fluorescence, uHTS. CRF-induced calcium fluorescence. inhibition, % at 11.8 µM. 350,000 tested, 0.59% active. AID 588475, 2011;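 active = inhibition of the ligand-induced calcium signal above about 50% at the single tested concentration, limit read from the data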
cardiac RTF act: cardiac RTF calcium sensitivity activators, primary screen, biochemical, IANBD-TnC fluorescence, EC20 calcium | Troponin I, cardiac muscle (Homo sapiens) + Troponin T, cardiac muscle (Homo sapiens) + … | IANBD-labeled TnC RTF fluorescence at EC20 calcium; 0% EC20 calcium, 100% full calcium | activation, % at 7.2 µM | 340,000 tested, 0.24% active | AID 493008, 2010;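 active = activation above the mean over all tested compounds plus 3 SD, cut at about 30% in these data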;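 note: rise in fluorescence read as greater calcium sensitivity of cardiac thin filaments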
CRFR2-BP ag: agonists of CRF-BP/CRF-R2 complex, primary screen, cell-based, HEK293, calcium dye fluorescence, uHTS; CRF-binding protein / CRF receptor 2 complex (human); calcium dye fluorescence (FLIPR); percent of saturating CRF peptide response; activation, % at 13.2 µM; 350,000 tested, 0.46% active; AID 588473, 2011;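 active = activation of at least 50%, plus an integration ratio under a set limit after plate pattern correction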;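 note: plate controls were neutral control wells without compound for no effect and CRF at EC100 for full effect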
Myeloid diff CP1: inducers of myeloid progenitor differentiation, confirmation, cell-based, GFP/Mac1 flow cytometry, cherry pick 01 | shares compounds with Myeloid diff 2 | calls only | ER-HoxA9 myeloid progenitors, GFP/Mac1 double-positive flow | 2,300 tested, 2% active;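 active = share of green or green-and-red cells above 9 and 9% in run 1 or 4 and 3% in run 2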
GFP autofluor: compound fluorescence in myeloid differentiation counter-screen; shares compounds with Myeloid diff 2; ER-HoxA9 myeloid progenitors, no estrogen, GFP autofluorescence flow cytometry; vehicle wells 0%, positive control 100%; fluorescence response, % (concentration not given with the values); 2,300 tested, 7.4% active; AID 651707;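 active = over 5% cells positive for green fluorescent reporter, or over 2% positive for both it and APC stain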;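 note: range taken on the double positive population between DMSO and positive control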
Starred values were filed as active, the others as inactive; i = inactive; ? = inconclusive; / = no result shown; + = active, no number.

SMILES	Cardiac RTF inh	Myeloid diff 2	CRFR2-BP antag	cardiac RTF act	CRFR2-BP ag	Myeloid diff CP1	GFP autofluor
Cc1ccc(OCCOC(=O)c2cc(S(=O)(=O)N3CCCCC3)ccc2N2CCOCC2)cc1	-13	+	22	0	3	i	0
Cn1c(=O)[nH]c(=O)c2c1nc(Br)n2Cc1cccc(Br)c1	5	i	-27	0	-2	i	0
CC1(C(=O)Nc2ccc3c(c2)OCCO3)CSCC(=O)N1CCc1ccccc1F (stereo not drawn)	/	i	/	/	/	/	/
COc1ccc(Nc2nnc(SCc3cn4c(C)cccc4n3)s2)cc1	2	+	-18	0	-1	i	0
COc1ccc(F)cc1S(=O)(=O)n1nnc2ccccc21	8	i	4	8	-2	i	0
Cc1ccc(S(=O)(=O)CCC(=O)NCCN2C(=O)S/C(=C\c3ccccc3)C2=O)cc1	-10	i	-51	2	-1	/	/
COc1ccc(NC(=O)C(=O)NCC2CCCN2S(=O)(=O)c2cccs2)cc1 (stereo not drawn)	-6	/	-1	1	0	/	/
c1ccc(-c2sc3ccccc3c2-c2ccc(OCCN3CCCC3)cc2)cc1	-1	i	0	3	5	i	4
c1ccc(Nc2cccc3ccccc23)cc1	-6	i	12	10	1	i	0
O=C(O)c1ccc(Cl)c(NC(=O)C2CCCN2S(=O)(=O)c2cccc3nsnc23)c1 (stereo not drawn)	-3	i	5	6	0	/	/
FC(F)C(F)(F)c1cc(-c2ccc(Cl)cc2)n[nH]1	/	i	-74	/	28	/	/
Cc1ccc2cc(C#N)c(N3CCCN(C(=O)C4CCCO4)CC3)nc2c1C (stereo not drawn)	-7	i	6	4	5	i	1
C/C(=N/NC(=O)CNC(=O)/C=C/c1ccccc1)c1ccco1	0	i	-25	-1	1	/	/
CC(=O)N1CC=C2C(C#N)=C(N)C(C#N)(C#N)C(C)C2C1 (stereo not drawn)	-16	i	8	-2	0	/	/
Cc1cc(N2C(=O)CC(N3CCN(C(c4ccccc4)c4ccccc4)CC3)C2=O)no1 (stereo not drawn)	-5	i	11	1	0	/	/
COc1ccc(NC2=C(NC(C)=O)C(=O)c3ccccc3C2=O)cc1	-5	+	-57	0	-1	+	0
Cc1csc(SCC(=O)c2c(N)n(CC(C)C)c(=O)n(C)c2=O)n1	-3	+	-21	-2	1	i	51*
CCCCSc1nnc(CCCCCNC(=O)OC(C)(C)C)o1	3	+	12	-5	2	i	1
O=[N+]([O-])c1ccc(N/N=C\c2ccccc2OCc2ccccc2)cc1	-18	+	-43	24	13	i	0
O=C(COc1ccccc1Cl)NCCNC(=O)c1ccncc1	-6	i	8	-4	1	i	0
CO/N=C(\CS(=O)(=O)Cc1ccc(OC)cc1)c1ccc(Cl)cc1	-3	i	24	-1	-1	i	3
O=C1COc2ccc3ccccc3c21	1	i	-10	-3	-1	i	1
Cc1ccsc1CN(C)CC(=O)Nc1ccc([N+](=O)[O-])cc1Cl	-1	i	-6	-3	1	/	/
COc1ccc(OC)c(C2C(C(=O)c3ccc(C)o3)=C(O)C(=O)N2CCN2CCOCC2)c1 (stereo not drawn)	-7	i	12	4	-1	/	/
Nc1ccc2c3c(cccc13)C(=O)N(c1ccccc1)C2=O	i	+	-227	972*	235*	i	0
SMILES	Cardiac RTF inh	Myeloid diff 2	CRFR2-BP antag	cardiac RTF act	CRFR2-BP ag	Myeloid diff CP1	GFP autofluor
CCOC(=O)c1sc(-c2ccc(Br)cc2)cc1N	2	i	-12	-8	-2	/	/
COc1ccc([C@H]2C[C@@H](O)[C@H](n3cc(-c4ccc(F)cc4)nn3)CN2CC2CCCCC2)cc1	/	i	0	/	2	i	0
COCc1cc(=O)[nH]c(Nc2nc3ccc(C)cc3o2)n1	7	i	5	0	-3	i	4
COc1ccccc1NC(=O)N1CCN(c2cc(-c3ccccc3)nc3ncnn23)CC1	-3	i	-23	-3	1	i	0
CCn1c(-c2ccc(-c3ccccc3)cc2)c[nH]c1=S	5	i	-17	-7	1	/	/
CCOC(=O)c1ccc(N2C(=O)CC(N(C)CCc3ccc(OC)c(OC)c3)C2=O)cc1 (stereo not drawn)	-13	i	1	3	-3	i	0
N#Cc1ccsc1NC(=O)c1ccc2ncsc2c1	/	i	-10	/	-1	/	/
CC(CCc1ccccc1)NC(=O)Cc1cccs1 (stereo not drawn)	2	i	-4	5	-2	/	/
Cc1ccccc1N1C(=O)C(Cc2ccc(F)cc2)S/C1=C(\C#N)C(N)=O (stereo not drawn)	/	i	-14	/	-1	i	5
COc1ccc(CNC(=O)CNC(=O)N2CC(=O)Nc3ccccc32)cc1	-6	i	-3	-5	0	/	/
O=C(COC(=O)c1cccc(S(=O)(=O)N2CCOCC2)c1)NC1CCCCC1	/	i	-5	/	-2	/	/
Cc1onc(-c2c(F)cccc2Cl)c1C(=O)Nc1cc(S(=O)(=O)N2CCCCC2)ccc1O	-7	i	13	-2	8	/	/
COc1ccc(N2CCN(C(=O)COC(=O)c3ccc(C)o3)CC2)cc1	-5	i	3	1	0	/	/
COc1cccc(CNC(=O)c2cc3c(C)nc4ccccc4c3o2)c1	-2	i	-17	5	-6	/	/
COc1cccc2sc(N3CCN(C(=O)c4ccc([N+](=O)[O-])o4)CC3)nc12	-4	+	3	-6	1	i	0

From PubChem BioAssay
